Here are results for 40 compounds from PubChem BioAssay (NCI).

About 83,000 compounds went through this panel and 20% of them were active in at least one assay; those are over-represented in the sample as a whole.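 Step 1: grow cells in 96-well plates. Step 2: add test compound at a single concentration. Step 3: incubate 48 h. Step 4: record percent growth.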 A number with no mark means an inactive call. Activity calls are given as the source filed them.

The test system of this assay is HOP-92 NSCLC. Kind of assay: NCI-60 one-dose screen, 48 h (100 = growth as untreated, 0 = no growth, -100 = all killed). The following applies: 10 µM. How it is done:
Growth inhibition of the HOP-92 human Non-Small Cell Lung tumor cell line is measured as a screen for anti-cancer activity. Cells are grown in 96 well plates and exposed to the test compound for 48 hours. Compounds are tested at a single concentration, which is 10^-5 M for most compounds. The reported endpoint is percent growth (GI% or GIPRCNT), where numbers from 0 - 100% represent growth inhibition, and numbers from -100% - 0 represent cell death. For example, a value of 40 represents 60% growth inhibition. A value of 0 means no net growth occurred over the course of the experiment. A value of -40 indicates 40% of cells at the beginning of the experiment died by the end of the experiment. A value of -100 means all cells are dead at the end of the experiment.
NCI-60 Human Tumor Cell Lines Screen was performed using the standard one-dose NCI protocol, which is described in more detail at https://dtp.cancer.gov/discovery_development/nci-60/default.htm.
Compounds with GIPRCNT values below 10 were considered active. Activity score was based on GIPRCNT using the following formula: […]
Score is 0 for GIPRCNT values of 100 or above, 50 for GIPRCNT values of 0, and 100 for GIPRCNT values of -100.
Take `C=C(C)[C@@H]1CC[C@]2(COP(=O)(OCC)OCC)CC[C@]3(C)[C@H](CC[C@@H]4[C@@]5(C)CCCNC(C)(C)[C@@H]5CC[C@]43C)[C@@H]12`: the growth was 41%.

With `COc1ccc2c(c1)c(-c1cc(N)n3nc(-c4cn(C)c5ccc(OC)cc45)cc3n1)cn2C`, the growth is 86.8%.

In the case of `COc1cc(/C=C2\C(=O)Nc3ccccc32)ccc1OCc1ccc(F)cc1`, the growth was 99.8%.

As to `Cc1ccc2c(c1)C13C(=C2Br)CCCN1C(=O)c1ccccc13` (stereo not given), the growth is 78.8%.

With `CCc1nn2c(C)cc(C)nc2c1Cc1ccc(/C=C/CN2CCN(CCOCCOCCN3CCN(C/C=C/c4ccc(Cc5c(CC)nn6c(C)cc(C)nc56)cc4)CC3)CC2)cc1`, the growth was -5.1% (active).

As for `Nc1nc(Nc2ccccc2SSc2ccccc2Nc2nc(N)nc(-c3cccc(Br)c3)n2)nc(-c2cccc(Br)c2)n1`, the growth was 86%.

For `CC/C(=C/c1c(O)cccc1OC)c1ccc2c(OC)cccc2[o+]1`, the growth is 110%.

On to `Cc1ccc(-n2c(/C=C3\C(=O)Nc4ccccc43)ccc2CO)cc1`, for which the growth was 84.5%.

`C[C@@H](Nc1c(C#N)cnc2ccc(-c3cnc(Cl)c(NS(C)(=O)=O)c3)cc12)c1ccccc1`: the growth is -14.5% (active).

With `COc1cc(Cn2cc3c(c2)-c2onc(CN4CCCC4)c2CC3)cc(OC)c1OC`, the growth was 92.3%.

For the compound `NC/C(=C/F)COc1ccc2nc(NCc3cccnc3)oc2c1`, the growth was 116%.

For `CCCCCCCn1cc2c(N[C@H](C)c3ccccc3)ncnc2n1`, the growth was 94%.

As for `Cn1ccnc1C(=O)/C=C/C=C/c1ccc(C(=O)Nc2ccc(F)cc2)cc1`, the growth is 82.9%.

In the case of `Cc1c(F)cc(C(N)=O)cc1NCC(=O)Nc1ccc([N+](=O)[O-])cc1`, the growth was 75.8%.

With `CN(Cc1ccccc1)S(=O)(=O)/N=C1\NC(=O)NC1=C(Cl)Cl`, the growth was 73.7%.

Take `NC(=O)c1c(NC(=O)c2ccc(F)cc2F)sc2c1CCC(=O)C2`: the growth was 66.1%.

Turning to `O=C(NNc1nc2cc(F)c(F)cc2n2c(CN3CC4CNCC4C3)ccc12)c1cnccn1` (stereo not given), the growth is 37.4%.

Consider `C=C1CC[C@@H]2[C@](C)(CO)[C@H](O)CC[C@@]2(C)[C@@H]1C/C(O)=C1\CCOC1=O`, for which the growth is 101%.

Take `CS(=O)(=O)c1ccc(-n2cc(/C=N/O)c(-c3ccccc3)n2)cc1`: the growth was 87.9%.

Turning to `COc1ccccc1NC1=C(Cl)C(=O)c2nc(C)ccc2C1=O`, the growth was -83.8% (active).

For `C=CC(=O)N1CC=C(c2cc3c(N[C@H](C)c4ccccc4)ncnc3[nH]2)CC1`, the growth was 39%.

On to `Nc1nc(Nc2ccccc2SSc2ccccc2Nc2nc(N)nc(-c3ccccc3)n2)nc(-c2ccccc2)n1`, for which the growth was 69.7%.

Consider `CC(C)C[C@@H]1N[C@@]2(C(=O)Nc3ccccc32)[C@@H](c2ccc(F)cc2)[C@@H]1C(=O)c1ccc(O)cc1`, for which the growth is 74.3%.

`O=C(Nc1ccc(F)c(F)c1)c1cc(-c2ccc(F)cc2F)ccc1O`: the growth is -19% (active).

Regarding `C=C(C=O)[C@@H]1CC[C@]2(C)[C@H](CC=C3[C@H]4[C@@H](C)[C@H](C)CC[C@]4(C(=O)OC)CC[C@]32C)[C@@]1(C)CCC#N`, the growth is -31.6% (active).

`C=CCn1c(SCC(=O)Nc2ccc(C(=O)/C=C/c3cc(OC)c(OC)c(OC)c3)cc2)nnc1-c1c[nH]c2ccccc12`: the growth was 63.7%.

Regarding `CC(C)(O)c1cncc(-c2ccc3ncnc(NCc4ccccc4)c3c2)c1`, the growth was 72.3%.

For the compound `COc1cc(Cn2cc3c(c2)-c2onc(CN4CCOCC4)c2CC3)cc(OC)c1OC`, the growth was 89.7%.

Regarding `CCCCCc1ccc(S(=O)(=O)Nc2cccc(-c3csc(NC(=O)CCCCCN4CCN(C)CC4)n3)c2)cc1`, the growth was 29.8%.

Regarding `C=C(C)[C@@H]1CC[C@]2(COC)CC[C@]3(C)[C@H](CC[C@@H]4[C@@]5(C)CCCNC(C)(C)[C@@H]5CC[C@]43C)[C@@H]12`, the growth is 74.9%.

`CC1(C)CC[C@]2(C(=O)N3CCOCC3)CC[C@]3(C)C(=CC[C@@H]4[C@@]5(C)C/C(=C/c6ccco6)C(=O)C(C)(C)[C@@H]5CC[C@]43C)[C@@H]2C1`: the growth is 77.8%.

Turning to `COc1ccc(Cn2cc3c(c2-c2cc(OC)c(OC)c(OC)c2)CCc2c(CN4CCOCC4)noc2-3)cc1`, the growth is 100%.

For the compound `CS(=O)(=O)c1ccc(-c2nn(-c3ccccc3)cc2/C=N/NC(=O)c2nc(N)n[nH]2)cc1`, the growth is 103%.

Regarding `COC[C@]12CCC(C)(C)C[C@H]1C1=CC[C@@H]3[C@@]4(C)CCCNC(C)(C)[C@@H]4CC[C@@]3(C)[C@]1(C)CC2`, the growth is -3.83% (active).

With `Nc1cc(-c2c[nH]c3ccc(Br)cc23)nc2cc(-c3c[nH]c4ccc(Br)cc34)nn12`, the growth is -12.1% (active).

For `CCCCCc1ccc(S(=O)(=O)Nc2cc(-c3csc(NC(=O)CN4CCN(C)CC4)n3)ccc2N2CCN(C)CC2)cc1`, the growth was 49.9%.

As for `Cc1ccc(-c2nnc(SCc3ccc(O)c4ncccc34)o2)cc1`, the growth was 10.4%.

As to `COc1ccc2c(c1)c(CC(=O)[Se]CC(=O)O)c(C)n2C(=O)c1ccc(Cl)cc1`, the growth was 93.7%.

`CN(C)C(=O)c1cc(-c2ccc3ncnc(NCc4ccccc4)c3c2)cnc1N`: the growth was 81.1%.

`COc1cc(C2N=C(NNc3ccccc3)NC(C)=C2C(C)=O)ccc1O` (stereo not given): the growth is 90.4%.
